Out of some 400,000 compounds screened, about 2,100 (0.53%) were called active. Roughly 14% stayed inconclusive and do not appear here. No rule for the calls is given here. The entries come from a sample that favours actives as a whole.
Target: Ataxin-2 (Homo sapiens) (UniProt Q99700)
Experiment: qHTS for Inhibitors of ATXN expression.
Format: functional

Ataxin-2 (Homo sapiens), sequence (Q99700 whole entry): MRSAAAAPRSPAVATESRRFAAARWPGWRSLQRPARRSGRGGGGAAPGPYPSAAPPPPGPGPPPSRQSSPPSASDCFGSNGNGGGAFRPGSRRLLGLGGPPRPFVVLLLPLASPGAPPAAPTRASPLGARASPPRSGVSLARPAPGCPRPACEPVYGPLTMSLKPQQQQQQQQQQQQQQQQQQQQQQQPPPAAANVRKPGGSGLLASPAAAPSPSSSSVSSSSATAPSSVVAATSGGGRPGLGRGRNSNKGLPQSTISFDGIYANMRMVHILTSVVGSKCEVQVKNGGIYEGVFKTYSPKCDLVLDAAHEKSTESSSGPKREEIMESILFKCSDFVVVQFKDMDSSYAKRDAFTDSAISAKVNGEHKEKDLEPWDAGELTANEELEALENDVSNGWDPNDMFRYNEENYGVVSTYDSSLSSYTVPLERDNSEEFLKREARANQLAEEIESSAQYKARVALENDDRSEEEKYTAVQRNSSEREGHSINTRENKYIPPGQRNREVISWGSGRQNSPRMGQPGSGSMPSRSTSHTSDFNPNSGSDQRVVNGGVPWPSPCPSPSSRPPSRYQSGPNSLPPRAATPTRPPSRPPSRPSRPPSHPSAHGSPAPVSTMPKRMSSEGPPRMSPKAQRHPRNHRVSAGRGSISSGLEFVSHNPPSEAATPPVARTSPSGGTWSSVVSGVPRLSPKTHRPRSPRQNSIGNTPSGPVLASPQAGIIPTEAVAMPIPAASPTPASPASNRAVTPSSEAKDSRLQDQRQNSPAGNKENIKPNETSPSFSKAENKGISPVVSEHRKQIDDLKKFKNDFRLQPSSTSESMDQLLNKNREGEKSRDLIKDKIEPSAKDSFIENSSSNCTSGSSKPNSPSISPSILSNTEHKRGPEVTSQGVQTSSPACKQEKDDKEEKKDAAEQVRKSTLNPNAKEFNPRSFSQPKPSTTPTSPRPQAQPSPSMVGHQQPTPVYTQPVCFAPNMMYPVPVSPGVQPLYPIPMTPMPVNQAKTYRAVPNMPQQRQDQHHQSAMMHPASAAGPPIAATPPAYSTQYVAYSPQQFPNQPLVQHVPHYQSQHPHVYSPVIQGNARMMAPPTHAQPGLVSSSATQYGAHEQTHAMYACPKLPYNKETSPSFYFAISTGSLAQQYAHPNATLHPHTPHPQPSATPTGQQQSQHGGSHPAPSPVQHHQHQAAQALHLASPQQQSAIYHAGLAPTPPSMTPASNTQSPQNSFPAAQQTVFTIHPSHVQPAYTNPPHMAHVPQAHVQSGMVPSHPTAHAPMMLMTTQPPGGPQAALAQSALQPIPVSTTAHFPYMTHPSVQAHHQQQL

| Structure (SMILES) | Potency |
| --- | --- |
| Cc1ccc(C(=O)NCc2ccc3c(c2)OCO3)cc1N1CCCC1=O | inactive |
| Cc1ccc(NC(=O)CSc2cccc3cccnc23)c(C)c1 | 39.8 µM (active) |
| CC(=O)Nc1cc(-c2ccc(N3CCN(C)CC3)cc2)cn2c(-c3ccc(F)c(Cl)c3)cnc12 | 35.5 µM (active) |
| C=C1CC2(OC1=O)c1ccccc1CCc1ccccc12 | 5.97 µM (active) |
| COc1ccc(NC(=O)NS(=O)(=O)c2ccc(C)cc2)cn1 | inactive |
| CCc1ccc(S(=O)(=O)ON2C(=O)c3ccccc3C2=O)cc1 | 23.8 µM (active) |
| CSc1nc2sc3c(c2c(=O)n1CC(C)C)CC(C)(C)OC3 | inactive |
| Cc1ccc(S(=O)(=O)N2CC3(O)CN(C(=O)OC(C)C)N(C(=O)OC(C)C)CC3(OC(=O)NCc3ccccc3)C2)cc1 (stereo not drawn) | 22.4 µM (active) |
| COc1ccc(/C=N/N(C)C2=NS(=O)(=O)c3ccccc32)cc1 | inactive |
| Cn1nc(NC(=O)C(F)(F)F)c2ncc(-c3ccc(Cl)cc3)nc21 | inactive |
| Cc1ccc(Cl)cc1N1CCN(C(=O)Cc2csc(Nc3nc(S)nc4ccccc34)n2)CC1 | inactive |
| CCCCNC(=O)CCN1N=C(c2ccccc2)CCC1=O | inactive |
| OCCCNc1nc(-c2ccccc2)c2cc(Cl)ccc2n1 | inactive |
| CCOc1ccc(N(C)S(=O)(=O)c2c[nH]cn2)cc1 | inactive |
| O=S(=O)(CCSc1ccccn1)c1nc2ccccc2s1 | 22.4 µM (active) |
| Cn1c(COc2ccc(C(=O)O)cc2)nc2ccccc21 | inactive |
| O=c1oc2ccccc2cc1-c1nc(-c2cccs2)cs1 | inactive |
| CCCCN1C(=O)C2Cc3c([nH]c4ccccc34)CN2C1=S (stereo not drawn) | inactive |
| Cc1ccc(C2=NN(C(=O)CCl)C(c3cccs3)C2)o1 (stereo not drawn) | 9.47 µM (active) |
| CC(Sc1nnc(-c2cccnc2)o1)C(=O)NC1CCCCC1 (stereo not drawn) | inactive |
| COc1ccc(OCC(=O)OCC(=O)NC2CCCCC2C)cc1 (stereo not drawn) | inactive |
| Cc1cc(Cl)n2c(nc3ccccc32)c1C#N | inactive |
| O=C(Nc1cc(S(=O)(=O)N2CCCC2)ccc1Cl)c1ccncc1 | inactive |
| O=C(CSC1=NCCN1)NC(c1ccccc1)c1ccccc1 | inactive |
| CCOC(=O)C1=C(O)c2ccccc2C(=O)/C1=C\c1ccc(C)cc1 | 39.8 µM (active) |
| COc1ccc(C2=CSC3=NCCN23)cc1Br | inactive |
| CCOc1ccc(N2CC(C(=O)Nc3ccc(S(=O)(=O)NCC4CCCO4)cc3)CC2=O)cc1 (stereo not drawn) | inactive |

| Structure (SMILES) | Potency |
| --- | --- |
| CCC(C)N(CC(=O)Nc1cccc(C)c1C)C(=O)CCl (stereo not drawn) | 7.52 µM (active) |
| COc1cc(/C=C(\C#N)c2nc3ccccc3[nH]2)cc(Br)c1OCc1ccccc1 | inactive |
| CC1(C(=O)Nc2cccc3ccccc23)CC1(Br)Br (stereo not drawn) | inactive |
| O=C(NCC1CCCCC1)C1(CC2CC(c3ccc(Cl)cc3)=NO2)CCNCC1 (stereo not drawn) | 39.8 µM (active) |
| N#Cc1ccc(OCC(O)CS(=O)(=O)c2ccc(F)cc2)cc1 (stereo not drawn) | inactive |
| CCn1nc(NC(=O)C(C)(C)C)c2cc3cccc(C)c3nc21 | inactive |
| COc1ccc(C2C3=C(CCCC3=O)N(CC(=O)O)C3=C2C(=O)CCC3)cc1 | inactive |
| Cc1cccc(C2=NN(c3ccc(Br)cc3)[C@@H](C(=O)N3CCOC3=O)[C@@H]2c2ccccc2)c1 | inactive |
| CCCc1nc2c(=O)n(C)c(=O)nc-2n(C)n1 | 8.44 µM (active) |
| COCCCN=C(S)NCCNc1nc2c(C)c(C)ccc2cc1C#N | inactive |
| O=C1OCCN1C(=O)[C@H]1[C@H](c2ccc(Cl)cc2)C(c2ccc(F)cc2)=NN1c1ccc(Br)cc1 | inactive |
| Cc1ccccc1NC(=O)Nc1nnc(Cc2ccc([N+](=O)[O-])cc2)s1 | 11.2 µM (active) |
| COC(=O)c1c(NC(=O)c2ccc(S(=O)(=O)N3CCCCC3C)cc2)sc2c1CCN(C(C)C)C2 (stereo not drawn) | inactive |
| Cc1ccc(NC(=O)COC(=O)[C@H](C)N2C(=O)C3CC=CCC3C2=O)cc1S(=O)(=O)N(C)C (stereo partly drawn) | inactive |
| c1ccn2c(c1)nc1c2nc2ccccn21 | inactive |
| Cc1c(S(=O)(=O)N2CCN(c3cccc(C(F)(F)F)c3)CC2)c(=O)n(C)c(=O)n1C | inactive |
| S=C(NCCCN1CCOCC1)NC1CC1 | inactive |
| CN1CCN(C(=O)c2cc3nc(-c4ccco4)cc(C(F)(F)F)n3n2)CC1 | inactive |
| Cc1ccc(/C=N/N2C(=O)c3ccccc3NC2c2ccc(C)cc2)cc1 (stereo not drawn) | inactive |
| CC(=O)Nc1ccc(OC(F)(F)Cl)cc1 | inactive |
| CCOc1cc(C(=O)O)ccc1OCCOc1ccccc1 | inactive |
| Cc1cccc(C)c1OCCn1c(C2CC(=O)N(Cc3ccc(F)cc3)C2)nc2ccccc21 (stereo not drawn) | 39.8 µM (active) |
| CC(Sc1nc(-c2ccc(F)cc2)cs1)C(=O)N1c2ccccc2CC1C (stereo not drawn) | inactive |
| O=C1c2cccc3c([N+](=O)[O-])ccc(c23)C(=O)N1c1ccccn1 | inactive |
| Oc1c(N=NC(S)=Nc2ccccc2F)c2ccccc2n1Cc1ccc(Cl)cc1 | inactive |
| O=c1c2ccccc2oc2ccc(C#CC3(O)CCCCC3)cc12 | 28.2 µM (active) |
